Sm TGR inh: inhibitors of Schistosoma mansoni thioredoxin glutathione reductase | Q962Y6 | purified TGR, DTNB reduction, TNB absorbance 405 nm | Potency, µM (series often up to 114 µM), actives largely listed as inhibitors | hit rate 3% among 360,000 | AID 485364; note: nearly all actives have a fitted effect of over 60% in size
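TGR 20 nM + NADPH 100 uM (dispensed conc.), cpd preinc 15 min RT; start with NADPH (500 uM addition) then DTNB (15 mM addition). Kinetic TNB absorbance, 405 nm filter. Four-parameter Hill fit across titration.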
Pf growth 48h: inhibits P. falciparum growth in the first generation, 48 h. P. falciparum luciferase growth in erythrocytes, 48 h. hit rate 5.9% among 310,000. Potency, µM (titrated, usually from 28.7 µM), most hits filed as inhibitors
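Firefly luciferase activity from engineered P. falciparum reports growth; inhibitors lower the luminescent signal. Cultures contained 2% hematocrit erythrocytes at 0.1% final parasitemia.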
NS1 inh: inhibitors of influenza NS1 protein function. Potency, µM (top dose mostly 46.1 µM). hit rate 0.4% among 270,000. AID 2326; calls by dose curve; note: actives are rising curves; nearly all actives have a fitted effect of over 50% in size
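OD600 was taken as the measure of yeast growth restored by compound in an NS1-expressing S. cerevisiae strain. Cells had been washed out of glucose medium and diluted 1:100 into galactose -URA medium, pH 6.0.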
Pf growth 96h: P. falciparum growth inhibition at 96 hour, primary screen for plastid delayed-death inhibitors; P. falciparum luciferase reporter growth, 96 h; Potency, µM (doses to about 28.7 µM), usual class: inhibitors; hit rate 6.9% among 320,000
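P. falciparum expressing integrated firefly luciferase grown in erythrocytes (2% hematocrit, 0.05% parasitemia final) with compounds for 96 hours at 37 C, 5% CO2. Growth inhibition read as loss of luminescence after adding luciferase detection reagent.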
Shiga inhibitor: inhibitors of Shiga toxin in Vero cells; Vero cells, Shiga toxin protein synthesis inhibition reporter; inhibition, % at 38.7 µM; hit rate 9.2% among 290,000; AID 2315; in the data active = inhibition mostly above about 28%, no sharp cut-off; inactive = mostly below about 43%
CHX counter: counter-screen hit for Shiga toxin inhibitors, cycloheximide. AID 2314. max response, %. hit rate 12% among 300,000. cell reporter, cycloheximide protein synthesis inhibition counterscreen; in the data active = max response mostly above about 13%, no sharp cut-off; inactive = mostly below about 14%; note: read at 38.3 µM for the half of the compounds with a filed dose
Each line names hits and unclear results; the compound was inactive in the other large screens. A selection: hits, their analogues and other compounds. The true share with any hit is near 21%. Unless noted, calls come from the whole dose curve; as a rule, active = well fitted curve in the direction sought with a large enough effect; inconclusive = small, poorly fitted or top-dose-only effect, or another doubt; inactive = no such curve, though single readings can be large; an effect the other way counts as inactive or inconclusive.

CCOC(=O)C1CCCN(C(=O)c2cc3c(=O)n4cccc(C)c4nc3n2C)C1 (stereo not drawn)	none (no result: Sm TGR inh, Pf growth 48h, Pf growth 96h, Shiga inhibitor, CHX counter)
Cc1ccc(C(=O)Nc2ccc(-c3cn4cccnc4n3)cc2)cc1C	none (no result: Pf growth 48h, NS1 inh, Pf growth 96h, Shiga inhibitor, CHX counter)
CCOc1ccccc1OCc1nn2c(COc3ccccc3)nnc2s1	Pf growth 96h inconclusive
COc1ccc(OCCC(=O)Nc2ccccc2)cc1	Shiga inhibitor 26, CHX counter 17
Cc1ccc2c(c1)sc[n+]2Cc1ccccc1	Sm TGR inh 5.62µM, Shiga inhibitor 81.7, CHX counter 42.3
COC(=O)c1ccc(CSc2nc(N)cc(N)n2)cc1	Shiga inhibitor 53, CHX counter 36
CCOC(=O)c1ccc(N(CC(=O)NC2CCCCC2)C(=O)CNC(=O)c2ccco2)cc1	Pf growth 48h inconclusive
COc1ccc(N2CCN(C(=O)CN(c3ccccc3)S(C)(=O)=O)CC2)cc1	Pf growth 96h 10µM
O=C(O/N=C1/CCCc2occc21)c1ccccc1	Pf growth 96h inconclusive, Shiga inhibitor 54, CHX counter 26
CC(=O)NC(=S)Nc1sc2c(c1C#N)CCCCC2	Shiga inhibitor 84, CHX counter 30
CCN(CC(=O)NCc1ccc(F)cc1)C(=O)/C=C/c1ccco1	Sm TGR inh 20µM (no result: NS1 inh)
CCOC(=O)c1cc2c(ccn2C)n1Cc1cc(C)ccc1C	Pf growth 48h inconclusive
COc1ccc(/C=N/OCC(=O)Nc2ccc3c(c2)OCO3)c(OC)c1	none (no result: NS1 inh)
CSCc1nc2sc(C(=O)Nc3nc(C)cs3)c(C)c2c(=O)[nH]1	CHX counter 33.4 (no result: NS1 inh)
CN(C)c1ccc(/C=N\NC(=O)CC#N)cc1	Shiga inhibitor 35 (no result: NS1 inh)
c1ccc(CC2CCN(c3ncnc4sccc34)CC2)cc1	CHX counter 13 (no result: NS1 inh)
O=[N+]([O-])c1ccc(Cl)c(S(=O)(=O)n2ccnc2)c1	Pf growth 48h 2.9µM
COc1ccc(-n2cc(CNCCc3cnc[nH]3)c(-c3cccc(F)c3)n2)cc1	Pf growth 48h 1.7µM, Pf growth 96h inconclusive, CHX counter 41
CNC(=S)Nc1ccc(Br)cc1	Sm TGR inh inconclusive
O=C(CNC(=O)c1ccc(Cl)cc1)OCC(=O)N1CCCC1	none (no result: NS1 inh)
CCN(CC)S(=O)(=O)c1ccc2nc(NC(=O)c3ccccc3OC)sc2c1	none (no result: Pf growth 48h, NS1 inh, Pf growth 96h, Shiga inhibitor, CHX counter)
COc1ccc(/C=C2\CCCC3C2=NN(C(=O)CSc2ncn[nH]2)C3c2ccc(OC)cc2)cc1 (stereo not drawn)	Pf growth 48h inconclusive, NS1 inh inconclusive, Pf growth 96h inconclusive
Cc1ccc(NC(=O)CSc2nc3ccccc3n2CC(=O)N(C)C2CCCCC2)cc1C	none (no result: Pf growth 48h, NS1 inh, Pf growth 96h, Shiga inhibitor, CHX counter)
N#Cc1ccc(NCC(=O)Nc2ccc(S(=O)(=O)N3CCCCC3)cc2)cc1	Pf growth 48h 9.3µM, Pf growth 96h inconclusive (no result: NS1 inh, Shiga inhibitor, CHX counter)
COc1cccc(CNC(=O)C2=C(C)C(=O)OC23CCN(C(C)=O)CC3)c1OC	none (no result: Pf growth 48h, NS1 inh, Pf growth 96h, Shiga inhibitor, CHX counter)
S=C(Nc1ccc2c(c1)OCCO2)Nc1ccccc1Cl	Sm TGR inh inconclusive, Shiga inhibitor 48, CHX counter 33
CC(C)(C)c1ccc(-n2ncc3c2CCCC3NC(=O)c2cnccn2)cc1 (stereo not drawn)	Pf growth 48h inconclusive, Pf growth 96h inconclusive, Shiga inhibitor 72.5, CHX counter 30.5
Cc1cc(C(=O)N/N=C/c2ccc([N+](=O)[O-])s2)n[nH]1	Pf growth 48h inconclusive, Pf growth 96h 2.1µM, CHX counter 17
CC(C)c1onc(C(=O)N2CCN(Cc3ccccc3)CC2)c1[N+](=O)[O-]	Pf growth 48h inconclusive, NS1 inh inconclusive, Pf growth 96h inconclusive
CCN(CC)S(=O)(=O)c1ccc(N2CCOCC2)c(NC(=O)COc2ccc(C#N)cc2)c1	Pf growth 48h inconclusive
COc1ccc(NC(=O)Nc2nnc(CC(=O)Nc3ccccc3)s2)cc1	none
CCN(CCNC(=O)c1cccc(N2CCCC2=O)c1)c1ccccc1	none (no result: Pf growth 48h)
CC(c1nc2ccccc2c(=O)[nH]1)N1CCN(C)CC1 (stereo not drawn)	none (no result: Pf growth 96h)
c1ccc(COc2ccc(OCCCn3cncn3)cc2)cc1	Shiga inhibitor 61, CHX counter 35
Cn1c(=O)c2c(nc(CN3CCN(C(=O)c4ccco4)CC3)n2Cc2cccc(Cl)c2)n(C)c1=O	Sm TGR inh 25.1µM, Pf growth 48h 4.65µM
CCCNC(=O)CSc1nc(-c2cccs2)cc(C(F)(F)F)n1	Pf growth 96h 8.3µM
Cc1cccc(-c2nc(SCc3cc(=O)c4c(C)cc(C)cc4[nH]3)n[nH]2)c1	none (no result: Pf growth 48h, NS1 inh, Pf growth 96h, Shiga inhibitor, CHX counter)
Cc1cc(C)c(S(=O)(=O)n2cnc(C)c2)c(C)c1	none (no result: Pf growth 48h, NS1 inh, Pf growth 96h, Shiga inhibitor, CHX counter)
